1 compound from PubChem BioAssay AID489017 (The Scripps Research Institute Molecular Screening Center, 2010) can be followed below.

Structures are written as SMILES. Unmarked numbers belong to inactive results. No rule for the calls is given here.

The assay concerns Phorbol Ester. As to the kind of experiment: receptor, enzyme and CYP inhibition profiling – biochemical, Ricerca HitProfilingScreen, CYP450, selectivity assay for S1P4 antagonist project, profiling panel (AID 489017). Particulars: Ricerca receptor/enzyme binding panel plus CYP450, at 10 µM, hits give high values.

A word on the inhibition: it is the change of the read-out against control, counted positive when it falls.

Consider `CCc1cccc(CC)c1NC(=O)c1ccc(-c2cc(Cl)ccc2Cl)o1`, for which the inhibition was -12%.
